Compound activity (PubChem BioAssay)
The list is not random: actives were taken first. Their share in the collection is about 1.3%.
VLA-4 inh = inhibition in a human VLA-4 binding assay | P13612 | 0.2% of 330,000 active | inhibition, % (about 7 µM as worked out from the volumes in the protocol) | VLA-4 expressing cells, ligand binding flow cytometry; in the data active means inhibition above about 50%
Bfl-1 A1 inh = inhibitors of the anti-apoptotic protein A1, read as caspase activation. MEF A1-2A-BIM cells, Caspase-Glo 3/7 luminescence, 3 h; percent of clofoctol response, vehicle zero. caspase activation, % (concentration not given with the values). 0.066% of 330,000 active. AID 2462;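 active means over half of replicate activation scores above 10%, or exactly half above 10 with the replicate mean above 10; inconclusive means replicate mean below 10 yet half the replicates above 10; inactive means over half of replicates below 10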
NTR1 agonist = NTR1 (human) agonism; P30989; NTR1-U2OS beta-arrestin-GFP spot imaging, agonist mode; activation, % at 20 µM; 0.17% of 330,000 active; AID 493036;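 active means activation at or above 40% of the spot to cytoplasm intensity ratio, with at least 20 cells analyzed; inconclusive means wells under 20 cells, flagged as cytotoxic or low count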;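 further: 0% = DMSO without peptide and 100% = 100 nM NTR1 peptide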
Target sequence (P30989 whole entry, looked up): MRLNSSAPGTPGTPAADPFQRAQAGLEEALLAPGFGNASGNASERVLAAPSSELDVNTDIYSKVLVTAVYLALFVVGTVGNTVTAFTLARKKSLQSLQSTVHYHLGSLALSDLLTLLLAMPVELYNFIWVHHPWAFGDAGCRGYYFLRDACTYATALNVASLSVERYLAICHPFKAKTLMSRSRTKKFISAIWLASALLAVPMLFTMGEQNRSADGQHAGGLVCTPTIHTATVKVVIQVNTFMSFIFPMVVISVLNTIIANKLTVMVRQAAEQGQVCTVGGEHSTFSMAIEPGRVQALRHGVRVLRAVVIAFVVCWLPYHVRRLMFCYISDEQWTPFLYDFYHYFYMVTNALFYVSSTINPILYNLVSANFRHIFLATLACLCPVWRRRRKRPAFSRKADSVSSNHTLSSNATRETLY
GRK2 inh = inhibitors of human GRK2 displacing RNA aptamer; 0.59% of 330,000 active; bead flow cytometry, FAM-aptamer displacement from GRK2; AID 488847; P25098; inhibition of aptamer binding, % at 10 µM;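 active means inhibition of aptamer binding above 40%, roughly 3 SD of noise, on plates passing a quality check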;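 further: median bead fluorescence of bound FAM aptamer so fluorescent compounds give negative values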
Beta2AR agonist = agonists of human beta-2 adrenergic receptor inducing internalization | Am2.2-beta2AR cells, FAP receptor internalization, flow cytometry | 0.43% of 340,000 active | AID 504454 | response, % (concentration not given with the values);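 active means response above a set limit, near 3 SD of response in nonfluorescent compounds, cut at about 42% in these data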
GRK2 CP1 = human GRK2 inhibition confirmation, cherry pick 1; bead-bound GRK2, FAM-aptamer displacement, flow cytometry; 4% of 2,000 active; shares compounds with GRK2 inh; aptamer displacement, % at 10 µM; AID 504451;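 active means aptamer displacement above 40%, near three times the noise of non-fluorescent compounds, on plates passing quality checks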;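 further: negative values mostly reflect intrinsic compound fluorescence rather than true enhancement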
Aptamer quench = quenches fluorescent RNA aptamer, GRK2 hit artifact. fluorescence change (kMESF span), kMESF (no concentration beside the values). AID 504521. 110 tested, under 10 active. shares compounds with GRK2 inh. Fluorescent RNA aptamer beads, quenching, flow cytometry; stronger effect = higher value;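 active means compounds whose bead fluorescence drops by more than 37 kMESF across the dose range, marking them as dye quenchers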
FAM quench CP1 = quenches fluorescent RNA aptamer, GRK2 hit artifact; shares compounds with GRK2 inh; Carboxyfluorescein RNA aptamer on beads, flow cytometry quenching; stronger effect = lower value; fluorescence response (% of DMSO), % at 10 µM; 2,000 tested, under 10 active; AID 504580;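 active means compounds that quench the bead-bound fluorescent RNA probe, cutting fluorescence to under half of the solvent control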;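 further: counterscreen run without GRK2 so only probe quenching by compound is measured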
GRK2 CP2 = confirmation of human GRK2 inhibitors binding RNA aptamer site; shares compounds with GRK2 inh; bead-bound GRK2, FAM-aptamer displacement, flow cytometry; inhibition of aptamer binding, % at 10 µM; 360 tested, under 10 active;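 active means inhibition of aptamer binding above 40%, about triple the noise seen with nonglowing compounds, on plates passing quality control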;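 further: negative values mostly come from compounds that fluoresce themselves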
FAM quench SP = counter-screen for GRK2 binding hits: quenchers of fluorescent RNA aptamer. 360 tested, under 10 active. fluorescence response vs DMSO, % at 10 µM. AID 588494. shares compounds with GRK2 inh. carboxyfluorescein RNA aptamer beads, flow cytometry quenching; stronger effect = lower value;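 active means response vs DMSO under 50%, meaning signal dropped by over half, treated as fluorescence quencher; inconclusive means no clear call, values can overlap the other calls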;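 further: labelled aptamer on streptavidin beads without GRK2 as a quench counter-screen; 100% = bead fluorescence of DMSO wells and lower means quenching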
FAM quench PS1 = counter-screen for GRK2 aptamer binding inhibitors: aptamer fluorescence quenching; shares compounds with GRK2 inh; Bead-bound FAM RNA aptamer fluorescence quenching, flow cytometry; stronger effect = lower value; fluorescence ratio to DMSO, % at 11.1 µM; 35 tested, under 10 active; AID 588496;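 active means compounds that dim the fluorescent label, raw bead signal shifting by over 33 units between lowest and highest dose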
* = called active by the depositor; ? = inconclusive; nt = not tested or not shown.

SMILES | VLA-4 inh | Bfl-1 A1 inh | NTR1 agonist | GRK2 inh | Beta2AR agonist | GRK2 CP1 | FAM quench CP1 | others
Cc1ccc(S(=O)(=O)c2c(O)c3ccc(C(=O)O)cc3[nH]c2=O)cc1 | 18 | 1 | 0 | 1 | -3 | nt | nt
COc1ccc(OC)c(-n2c(SC)nnc2-c2c[nH]c3ccccc23)c1 | 11 | 0 | -1 | 100* | 5 | -3 | 99
Cc1cccc(NC(=O)CCS(=O)(=O)c2cccc3nsnc23)c1C | -12 | 0 | -2 | 3 | 6 | nt | nt | GRK2 CP2=13;FAM quench SP=101
Cc1cccc(C)c1NC(=O)C(C)Sc1n[nH]c(-c2ccncc2)n1 (stereo unspecified) | -3 | 0 | 1 | 1 | 0 | nt | nt
COC(=O)c1cc(Br)c(=O)n(CCN(C(C)C)C(C)C)c1 | 6 | 2 | 0 | 95* | -2 | -3 | 99
O=C(N/N=C/c1ccc(O)cc1)c1[nH]c2ccc(Br)cc2c1-c1ccccc1 | 28 | 2 | 13 | 51* | 4 | -7 | 100
CC(NC(=O)c1ccco1)c1nc(-c2ccccc2)no1 (stereo unspecified) | -5 | 0 | -2 | 0 | -7 | nt | nt
Cc1cc(/C=N\NC(=O)COc2cccc3cccnc23)c(C)n1-c1ccc(Br)cc1 | 6 | 0 | -1 | 55* | -8 | -8 | 123
N#C/C(=C\c1ccc(O)c(O)c1)C(=O)c1ccc(O)c(O)c1 | -12 | -4 | 0 | 54* | 2 | 2 | 102
Cc1cc2ccccc2n1CCNC(=O)c1ccc(S(=O)(=O)N2CCCCC2)cc1 | 12 | 0 | 6 | 83* | 8 | 84* | 72 | Aptamer quench=7.5
COc1ccc(CN(C)C(=O)c2ccc(NC(=O)CC3SC(N4CCCC4)=NC3=O)cc2)c(OC)c1 (stereo unspecified) | 6 | 1 | 0 | 54* | 0 | 0 | 96
Clc1nc(NC2CCCCC2)c2cn[nH]c2n1 | nt | nt | nt | nt | 6 | nt | nt
Cn1cc(C(C[N+](=O)[O-])c2ccccc2)c2ccccc21 (stereo unspecified) | 27 | 1 | 4 | 0 | 4 | nt | nt
O=C(O)[C@H](Cc1c[nH]c2ccccc12)Nc1ncccc1[N+](=O)[O-] | -13 | 1 | 0 | 0 | 3 | nt | nt
CC(=O)Nc1ccc(N(C)C)cc1[N+](=O)[O-] | -18 | 1 | -1 | 41* | 1 | 79* | 100 | Aptamer quench=-1.5
COc1ccc(OC)c(NC(=O)CSc2nc3[nH]c(=O)[nH]c(=O)c3s2)c1 | nt | nt | nt | nt | 0 | nt | nt
Cc1cccc(NC(=O)CCc2ccccc2)c1C | -7 | -1 | 0 | 85* | 11 | -5 | 98
COc1ccc(C2CC(C(F)(F)F)n3nc(C(=O)Nc4c(C)n(C)n(-c5ccccc5)c4=O)c(Cl)c3N2)cc1 (stereo unspecified) | 12 | 0 | 0 | 1 | nt | 5 | 98
Cc1ccc(Nc2nc(-c3cccnc3)nc3ccccc23)cc1 | 5 | 1 | 22 | 1 | 10 | nt | nt
Cc1ccc2nc(SCC(=O)c3c[nH]c4ccccc34)[nH]c2c1 | -32 | -1 | 1 | 58* | -3 | -1 | 107
CCCn1cnc2cc(NCc3ccc(Br)cc3)ccc21 | 3 | 0 | 4 | 0 | -3 | -5 | 103
Cc1cc(C)c(S(=O)(=O)c2c(C)cccc2C)c(Cl)n1 | 1 | 1 | 0 | 81* | 2 | -1 | 100
CN(Cc1ccc(F)cc1)C(=O)c1cc(COc2ccc(-n3cncn3)cc2)on1 | 0 | 0 | -1 | 2 | -7 | nt | nt
O=S(=O)(c1ccc(F)cc1)N1CCCNCC1 | 13 | 0 | -1 | 0 | 2 | -13 | 104
CCC(=O)Oc1ccc2c(C)cc(=O)oc2c1C(=O)CC | 16 | 0 | 1 | 100* | 0 | 3 | 101
SMILES | VLA-4 inh | Bfl-1 A1 inh | NTR1 agonist | GRK2 inh | Beta2AR agonist | GRK2 CP1 | FAM quench CP1 | others
Cc1ccc(/C=C2/C(=N)N3N=C(CC(=O)N4CCCC4)SC3=NC2=O)o1 | 11 | 2 | 0 | 0 | 5 | 0 | 98
CN(C)C(=S)Nc1ccc(Cc2ccncc2)cc1 | 4 | 1 | 0 | 0 | -9 | nt | nt
O=C(Nc1ccccc1C(=O)O)/C(=C/c1ccc([N+](=O)[O-])cc1)NC(=O)c1ccc(Br)o1 | -5 | 1 | -1 | 80* | -5 | 0 | 102
CCOc1cc(N2CCOCC2)c(OCC)cc1NC(=O)c1cccc(S(=O)(=O)N2CCOCC2)c1 | -9 | 1 | 3 | 30 | 3 | 1 | 97
Cc1ccccc1C(=O)NNC(=O)c1cccc([N+](=O)[O-])c1 | -7 | 0 | 0 | 60* | 5 | -4 | 101
COc1cccc(NC(=O)NCCC2=CCCCC2)c1 | 40 | 0 | 2 | 5 | 10 | nt | nt
Cc1ccc(N(CC(=O)Nc2ccccc2-c2ccccc2)S(=O)(=O)c2ccccc2)c(C)c1 | 29 | 0 | 2 | 40 | 14 | -3 | 106
COC(=O)c1ccc(N2CCc3ccccc32)c([N+](=O)[O-])c1 | 2 | -1 | 2 | 52* | 10 | 0 | 97
O=C(Nc1ccc(OC(F)(F)F)cc1)C1CCCN(C(=O)c2ccc(Cl)cc2)C1 (stereo unspecified) | 9 | 0 | 5 | 0 | -5 | nt | nt
Cc1ccccc1-c1cc(C(=O)NCc2cccs2)nn1CC1CC(c2cccc([N+](=O)[O-])c2)=NO1 (stereo unspecified) | -2 | 0 | -2 | 0 | -4 | -1 | 111
CN(C)c1ccc(N=Nc2ccc(C(=O)O)cc2)cc1 | -4 | -8 | 1 | 54* | 1 | 2 | 102
C=CCn1c(SC(CCO)C(=O)NCc2ccco2)nc2sc3c(c2c1=O)CCC3 (stereo unspecified) | -2 | 0 | 7 | 1 | 2 | nt | nt | GRK2 CP2=13;FAM quench SP=101
O=C1CC(=O)NC(SCC(=O)Nc2ccccc2[N+](=O)[O-])=N1 | -10 | 0 | -2 | 43* | -4 | nt | 107
COC(=O)c1ccccc1NC(=O)CCS(=O)(=O)c1ccc(Br)s1 | -5 | 3 | 0 | 3 | 0 | 0 | 103 | Aptamer quench=1.2;FAM quench PS1=99
CCOc1ccc(N2CC(C(=O)NCc3ccc4c(c3)OCO4)CC2=O)cc1 (stereo unspecified) | 5 | 0 | 1 | 0 | -2 | nt | nt
